# TRPV1 agonist – human TRPV1 agonism; TRPV1-expressing cells, Fluo-8 calcium influx, agonist mode; 320,000 tested, 0.19% active; Q8NER1; activation, % at 8.33 µM; in the data active = activation above about 80%; inconclusive = between about 30% and that limit
#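 Cells expressing TRPV1 were dye-loaded with Fluo-8 and read kinetically: 10 s baseline, 3 min after compound (agonist portion), then 2 min after EC20 capsaicin (allosteric enhancer portion). Calcium-bound dye fluorescence at 480/520 nm.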
# IMPase Li inh – membrane-permeable IMPase blocker, potentiated with lithium. Potency, µM (top dose mostly 59.4 µM), actives largely listed as inhibitors. 210,000 tested, 0.35% active. CHO-M1 cells, IP1 TR-FRET (IP-One), carbachol + lithium;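 note: IP1 builds up when IMPase is blocked and the TR-FRET signal falls; nearly all actives have a fitted effect of over 50% in size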
#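 Test compounds were applied to CHO-M1 cells previously cultured for 16–30 h at 2000 per well. A small lithium amount accompanied them; after 30 min at 37C, IP1 was quantified by TR-FRET.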
# AT treatment – candidate therapy for ataxia-telangiectasia | Potency, µM (series often up to 57.5 µM), usual class: activators | F2112 A-T fibroblasts, KAP-1 phosphorylation AlphaLISA; neocarzinostatin DNA damage 30 min before lysis | 320,000 tested, 0.19% active; note: nearly all actives have a fitted effect of over 45% in size
#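 ATM-like activity read as KAP-1 phosphorylation via AlphaLISA donor/acceptor antibody pairs after lysis and 6 hr at 25C. Cells were ATM-null patient fibroblasts (F2112, hTERT), dosed 60 min, then exposed to the DSB inducer NCS for 30 min.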
# TRPV1 potentiator – potentiators of human vanilloid receptor 1 (TRPV1); TRPV1-expressing cells, Fluo-8 calcium influx, capsaicin EC20 potentiation; potentiation, % at 8.33 µM; Q8NER1; 320,000 tested, 0.02% active; AID 540277; in the data active = potentiation above about 80%; inconclusive = between about 30% and that limit
#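 TRPV1-expressing cells were cultured overnight at 35.5C and loaded with Fluo-8 calcium dye for 40 to 90 min at room temperature. After a 10 s baseline, compound was added and calcium influx was read kinetically for 3 min (ex 480/em 520 nm).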
# A number is an active result; – = inactive; ? = inconclusive; · = no result shown; [ ] = dose if it differs, or a comment. Shown are actives, neighbours in structure and some others; about 0.55% of the full set was active somewhere. Unless noted, calls come from the whole dose curve; as a rule, active = well fitted curve in the direction sought with a large enough effect; inconclusive = small, poorly fitted or top-dose-only effect, or another doubt; inactive = no such curve, though single readings can be large; an effect the other way counts as inactive or inconclusive.
SMILES,TRPV1 agonist,IMPase Li inh,AT treatment,TRPV1 potentiator
ClC1=C(Cl)C2(Cl)C3C(Cl)C=CC3C1(Cl)C2(Cl)Cl (configuration not stated),–,–,40µM,–
Cc1nccn1-c1c([N+](=O)[O-])c(=O)n(C)c2ccccc12,–,·,3.2µM,–
Cc1ccc(N2C(=O)NC(=O)/C(=C\C=C\c3ccco3)C2=O)cc1,–,·,–,–
CN1CCC[C@@H]1c1cccnc1.O=C(O)c1ccccc1O.O=C([OH2+])c1ccccc1O.O=C([OH2+])c1ccccc1O.O=C([OH2+])c1ccccc1O.[Cu],·,–,·,·
CC(=O)Oc1c2c(c(CC=C(C)C)c3c1C(=O)C1=CC4CC5C(C)(C)OC(C/C=C(\C)C(=O)O)(C4=O)[C@]15O3)OC(C)(CCC=C(C)C)C=C2 (some centres not stated),·,–,·,·
O=C(c1ccccc1)C(CN1CCCC1)c1ccccc1 (configuration not stated),–,–,25µM,–
CN(C)CCCNc1c2c(nc3ccc(Cl)cc13)CCCC2,·,–,·,·
Cc1nn(Cc2ccccc2)c(Cl)c1C(=O)Nc1ccc(OC(F)(F)F)cc1,?,–,–,–
CC(C)c1ccc(-n2c(O)c(C=NC(CCS(C)=O)C(=O)O)c(=O)[nH]c2=S)cc1 (configuration not stated),–,·,7.9µM,–
CN1C[C@H](C(=O)N[C@@]2(C)O[C@@]3(O)[C@H]4CCCN4C(=O)[C@@H](Cc4ccccc4)N3C2=O)C=C2c3cccc4[nH]cc(c34)C[C@@H]21,·,–,·,·
ClC(Cl)C(Cl)Cl,·,–,·,·
Cc1ccc(Cn2nc(C(=O)Nc3ccc(Br)cc3)cc2C)cc1,108,·,–,–
Cc1cccc(N2C(=O)NC(=O)/C(=C\C=C\c3ccco3)C2=O)c1,–,·,4µM,–
COC(=O)C1CN(C#N)N(c2ccc(Cl)cc2)C12c1ccccc1-c1ccccc12 (configuration not stated),–,–,13µM,–
Cc1c([C@@H](C)C2NC[C@H](C)C[C@@H]2O)ccc2c1C[C@@H]1[C@H]2CC=C2C[C@@H](O)CC[C@@]21C (some centres not stated),·,–,·,·
[CH3][Hg][Cl],·,–,·,·
CC(C)CCn1c(N)c(C(=O)NCc2cccs2)c2nc3ccccc3nc21,–,–,28µM,–
CC1(C)C[C@H]2C=C(C=O)[C@]3(C=O)C[C@]3(C)[C@H]2C1,–,–,3.5µM,–
CC1(C)CC(N(CCc2ccccc2)Cc2ccccc2)CCO1 (configuration not stated),–,·,25µM,–
CCN1CCN(CC(c2ccccc2)c2ccccc2)CC1,–,·,–,–
C=C(C=O)C[C@@H]1C[C@H](O)C2OC3C[C@]4(C)OC5/C=C\CC6OC7C(CC=CCC6OC5CCCC4OC3CC2O1)OC1CC2OC3CC(=O)OC3C[C@@H](C)C[C@@]2(C)OC1C[C@@H]7C (some centres not stated),–,·,25µM,?
CCOc1ccc(-c2nc3ccc(-c4nc5ccc(N6CCN(C)CC6)cc5[nH]4)cc3[nH]2)cc1,·,13µM,·,·
CN1CCN(c2ccc(Cl)cc2N)CC1,–,–,–[11.5 µM],–
CCCNC(=O)c1c(N)n(Cc2ccco2)c2nc3ccccc3nc12,–,–,–,–
CC1(C)C(C(=O)N2CCN(c3ccc(Cl)cc3)CC2)C1(C)C,?,·,–,–
SMILES,TRPV1 agonist,IMPase Li inh,AT treatment,TRPV1 potentiator
Nc1c(C(=O)NCC2CCCO2)c2nc3ccccc3nc2n1Cc1ccco1 (configuration not stated),–,·,20µM,–
CNc1ccc2oc(C[C@@H]3OC4(CC[C@@H]3C)O[C@H]([C@@H](C)C(=O)c3ccc[nH]3)[C@H](C)C[C@H]4C)nc2c1C(=O)O (some centres not stated),·,–,·,·
CN(C)C1C(=O)C(C(N)=O)=C(O)[C@@]2(O)C(=O)C3=C(O)c4c(O)cccc4[C@@](C)(O)C3CC12 (some centres not stated),·,4µM,·,·
O=C(O)C1C(C(=O)O)C2(Cl)C(Cl)=C(Cl)C1(Cl)C2(Cl)Cl (configuration not stated),–,–,–,–
CC(=O)N1CC(=O)Nc2ccc(F)cc2C1c1ccccc1 (configuration not stated),–,·,–,–
CC(=O)N1CC(=O)Nc2ccc(Cl)cc2C1c1ccccc1 (configuration not stated),–,·,25µM,–
C[C@H](CC(C#N)(c1ccccc1)c1ccccc1)N1CCCCC1,·,–,·,·
O=C(Oc1c(Br)cc(Br)c2cccnc12)N1CCCCC1,?,13µM,–,–
COc1cc(CNC(=O)CCCC/C=C\C(C)C)ccc1O,80,–,·,–
CN1CCN(c2ccc(N)cc2Cl)CC1,–,–,–,85
O=C(O)[C@@H](O)[C@@H](O)C1[O][Sb][O][C@@H]1CO (some centres not stated),·,–,·,·
CN1CCN(c2ccc([N+](=O)[O-])c3no[n+]([O-])c23)CC1,–,·,16µM,–
CC(=O)[O-].CC(=O)[O-].O.O.O.[Pb+2],·,–,·,·
